# Reference: paper PMC7862700, “An all-to-all approach to the identification of sequence-specific readers for epigenetic DNA modifications on cytosine”
# Legend:
# Assay in all cases: DAPPL (digital affinity profiling via proximity ligation, sequencing); 10 mM Tris-HCl pH 7.5, 50 mM NaCl, 1 mM DTT, 4% glycerol, room temperature, 30 min; GST-TFs on glutathione beads, 16-mer random dsDNA library, 0.1% formaldehyde crosslink after washing; high values mean tight binding
# FEV = target: T1, FEV (Homo sapiens, UniProt Q99581 1-238); details: protein: recombinant; tags: N-terminal GST; dsDNA, one strand shown
# T1 sequence: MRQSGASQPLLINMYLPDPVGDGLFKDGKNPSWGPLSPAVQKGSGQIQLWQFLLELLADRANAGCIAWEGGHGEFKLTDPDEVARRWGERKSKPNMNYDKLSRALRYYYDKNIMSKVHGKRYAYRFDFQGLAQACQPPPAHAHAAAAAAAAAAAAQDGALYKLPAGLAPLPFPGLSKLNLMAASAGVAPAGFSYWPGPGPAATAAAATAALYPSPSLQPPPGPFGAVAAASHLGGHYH
# How it was run: (§1)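 GST fusions of human transcription factors were expressed in yeast and captured with glutathione beads. Once given DNA barcodes and pooled alongside a tag-only sample, they were incubated for 30 min at room temperature with 200 nmole of a random double-stranded 16-mer DNA library in Tris/NaCl/DTT/glycerol buffer, then washed, crosslinked (0.1% formaldehyde), proximity-ligated, PCR-amplified and sequenced on an Illumina NextSeq500. The binding signal of each hexamer is its read frequency for a factor divided by its frequency for the tag-only sample.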
# ETV5 = ETV5 (Homo sapiens, UniProt P41161 1-510); details: protein: recombinant; tags: N-terminal GST; dsDNA, one strand shown
# ETV5, sequence (P41161 whole entry): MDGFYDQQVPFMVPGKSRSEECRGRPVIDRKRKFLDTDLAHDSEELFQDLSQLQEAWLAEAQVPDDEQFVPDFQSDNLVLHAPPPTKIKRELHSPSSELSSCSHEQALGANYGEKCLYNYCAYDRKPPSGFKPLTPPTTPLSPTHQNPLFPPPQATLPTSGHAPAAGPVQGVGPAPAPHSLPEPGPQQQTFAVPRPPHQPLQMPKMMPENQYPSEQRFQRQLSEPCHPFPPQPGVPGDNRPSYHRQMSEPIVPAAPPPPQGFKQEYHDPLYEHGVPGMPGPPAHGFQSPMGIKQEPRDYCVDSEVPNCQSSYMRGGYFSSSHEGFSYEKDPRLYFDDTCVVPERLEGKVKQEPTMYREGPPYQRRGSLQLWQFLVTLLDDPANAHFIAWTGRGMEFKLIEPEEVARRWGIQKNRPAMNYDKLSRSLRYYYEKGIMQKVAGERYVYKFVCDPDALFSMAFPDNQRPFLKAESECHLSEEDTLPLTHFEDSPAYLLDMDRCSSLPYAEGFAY
# How it was run: as §1
# HSF1 = HSF1 (Homo sapiens, UniProt Q00613 1-529); details: protein: recombinant; tags: N-terminal GST; chain copies: 3; dsDNA, one strand shown
# HSF1, sequence (Q00613 whole entry): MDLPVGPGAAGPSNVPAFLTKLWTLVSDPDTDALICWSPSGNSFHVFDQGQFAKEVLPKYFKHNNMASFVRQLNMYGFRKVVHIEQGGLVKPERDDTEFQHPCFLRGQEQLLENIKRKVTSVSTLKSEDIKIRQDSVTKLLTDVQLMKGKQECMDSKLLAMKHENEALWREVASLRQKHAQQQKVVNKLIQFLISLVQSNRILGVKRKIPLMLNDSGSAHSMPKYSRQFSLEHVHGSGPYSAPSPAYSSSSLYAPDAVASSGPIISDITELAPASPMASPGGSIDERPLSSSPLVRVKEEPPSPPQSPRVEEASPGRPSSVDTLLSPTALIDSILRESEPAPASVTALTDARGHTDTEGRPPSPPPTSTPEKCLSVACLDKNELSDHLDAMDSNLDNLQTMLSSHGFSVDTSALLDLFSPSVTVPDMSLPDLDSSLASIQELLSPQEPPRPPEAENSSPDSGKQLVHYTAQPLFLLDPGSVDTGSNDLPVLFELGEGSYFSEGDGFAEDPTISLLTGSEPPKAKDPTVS
# How it was run: as §1
# SPIC = target: T2, SPIC (Homo sapiens, UniProt Q8N5J4 1-248); details: protein: recombinant; tags: N-terminal GST; dsDNA, one strand shown
# T2 sequence: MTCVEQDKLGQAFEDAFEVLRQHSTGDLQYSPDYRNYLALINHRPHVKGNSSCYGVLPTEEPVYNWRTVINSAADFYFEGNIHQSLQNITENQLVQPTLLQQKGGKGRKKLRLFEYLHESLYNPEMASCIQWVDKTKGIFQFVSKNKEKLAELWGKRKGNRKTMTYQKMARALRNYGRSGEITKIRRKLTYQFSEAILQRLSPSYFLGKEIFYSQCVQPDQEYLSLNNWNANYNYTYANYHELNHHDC
# How it was run: as §1
# ELF4 = ELF4 (Homo sapiens, UniProt Q99607 1-663); details: protein: recombinant; tags: N-terminal GST; dsDNA, one strand shown
# ELF4, sequence (Q99607 whole entry): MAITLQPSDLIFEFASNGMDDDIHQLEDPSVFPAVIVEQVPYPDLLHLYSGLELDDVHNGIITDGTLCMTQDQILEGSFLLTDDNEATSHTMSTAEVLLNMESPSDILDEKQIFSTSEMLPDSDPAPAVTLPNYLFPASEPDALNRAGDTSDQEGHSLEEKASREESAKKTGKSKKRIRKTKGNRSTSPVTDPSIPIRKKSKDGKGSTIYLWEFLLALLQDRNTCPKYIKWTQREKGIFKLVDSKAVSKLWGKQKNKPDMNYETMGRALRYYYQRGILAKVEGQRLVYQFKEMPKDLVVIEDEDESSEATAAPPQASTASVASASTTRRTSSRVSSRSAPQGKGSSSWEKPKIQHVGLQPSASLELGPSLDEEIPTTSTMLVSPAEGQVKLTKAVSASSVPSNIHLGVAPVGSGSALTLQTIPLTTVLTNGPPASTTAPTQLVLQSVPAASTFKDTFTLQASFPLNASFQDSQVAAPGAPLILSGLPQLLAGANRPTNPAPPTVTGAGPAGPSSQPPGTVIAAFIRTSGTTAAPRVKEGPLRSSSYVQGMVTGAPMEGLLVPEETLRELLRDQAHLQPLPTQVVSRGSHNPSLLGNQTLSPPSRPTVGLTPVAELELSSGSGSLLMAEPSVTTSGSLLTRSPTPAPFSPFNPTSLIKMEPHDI
# How it was run: as §1
# ELK4 = target: T3, ELK4 (Homo sapiens, UniProt P28324-2 1-405); details: protein: recombinant; tags: N-terminal GST; dsDNA, one strand shown
# T3 sequence: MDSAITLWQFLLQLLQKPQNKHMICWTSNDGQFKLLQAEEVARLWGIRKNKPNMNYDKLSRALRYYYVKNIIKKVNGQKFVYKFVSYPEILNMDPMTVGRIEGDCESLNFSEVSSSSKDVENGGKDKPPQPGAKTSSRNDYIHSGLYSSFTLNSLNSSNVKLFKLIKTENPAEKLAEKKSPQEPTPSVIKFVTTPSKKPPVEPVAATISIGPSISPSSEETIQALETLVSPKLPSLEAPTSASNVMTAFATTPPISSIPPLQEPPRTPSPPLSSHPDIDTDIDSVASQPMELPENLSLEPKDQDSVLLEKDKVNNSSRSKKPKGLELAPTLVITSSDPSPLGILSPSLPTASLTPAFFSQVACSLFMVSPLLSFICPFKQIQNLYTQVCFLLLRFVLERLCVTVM
# How it was run: as §1
# ETV2 = target: T4, ETV2 (Homo sapiens, UniProt O00321 1-342); details: protein: recombinant; tags: N-terminal GST; dsDNA, one strand shown
# T4 sequence: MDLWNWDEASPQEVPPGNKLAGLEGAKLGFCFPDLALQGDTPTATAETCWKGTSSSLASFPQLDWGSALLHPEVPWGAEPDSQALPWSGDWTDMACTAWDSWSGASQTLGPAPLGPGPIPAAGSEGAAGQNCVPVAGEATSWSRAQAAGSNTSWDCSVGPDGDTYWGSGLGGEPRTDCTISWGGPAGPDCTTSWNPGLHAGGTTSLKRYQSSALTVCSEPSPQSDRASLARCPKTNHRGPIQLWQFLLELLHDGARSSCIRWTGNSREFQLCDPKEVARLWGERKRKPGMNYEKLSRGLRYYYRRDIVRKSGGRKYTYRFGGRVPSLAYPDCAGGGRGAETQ
# How it was run: as §1
# ELF3 = target: T5, ELF3 (Homo sapiens, UniProt P78545 1-371); details: protein: recombinant; tags: N-terminal GST; dsDNA, one strand shown
# T5 sequence: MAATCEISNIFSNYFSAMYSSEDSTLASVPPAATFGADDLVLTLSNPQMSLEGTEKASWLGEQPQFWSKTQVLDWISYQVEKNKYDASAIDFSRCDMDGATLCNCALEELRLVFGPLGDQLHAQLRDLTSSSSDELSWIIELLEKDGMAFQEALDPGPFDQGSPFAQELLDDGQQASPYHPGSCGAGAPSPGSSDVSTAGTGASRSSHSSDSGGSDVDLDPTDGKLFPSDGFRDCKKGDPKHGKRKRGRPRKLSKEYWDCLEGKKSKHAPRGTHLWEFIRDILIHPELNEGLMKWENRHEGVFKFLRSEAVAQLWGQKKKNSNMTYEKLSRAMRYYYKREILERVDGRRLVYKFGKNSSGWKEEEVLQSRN
# How it was run: as §1
# CRX = CRX (Homo sapiens, UniProt O43186 1-299); details: protein: recombinant; tags: N-terminal GST; dsDNA, one strand shown
# CRX, sequence (O43186 whole entry): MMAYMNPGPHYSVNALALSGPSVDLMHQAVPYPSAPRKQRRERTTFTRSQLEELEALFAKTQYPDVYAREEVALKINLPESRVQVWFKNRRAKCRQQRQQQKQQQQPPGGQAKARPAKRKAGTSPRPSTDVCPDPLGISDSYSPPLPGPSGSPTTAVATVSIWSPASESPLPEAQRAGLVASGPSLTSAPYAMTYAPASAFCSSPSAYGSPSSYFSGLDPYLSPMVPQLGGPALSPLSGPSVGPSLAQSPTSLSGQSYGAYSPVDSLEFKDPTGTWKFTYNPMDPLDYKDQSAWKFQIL
# How it was run: as §1
# ETV1 = ETV1 (Homo sapiens, UniProt P50549 1-477); details: protein: recombinant; tags: N-terminal GST; dsDNA, one strand shown
# ETV1, sequence (P50549 whole entry): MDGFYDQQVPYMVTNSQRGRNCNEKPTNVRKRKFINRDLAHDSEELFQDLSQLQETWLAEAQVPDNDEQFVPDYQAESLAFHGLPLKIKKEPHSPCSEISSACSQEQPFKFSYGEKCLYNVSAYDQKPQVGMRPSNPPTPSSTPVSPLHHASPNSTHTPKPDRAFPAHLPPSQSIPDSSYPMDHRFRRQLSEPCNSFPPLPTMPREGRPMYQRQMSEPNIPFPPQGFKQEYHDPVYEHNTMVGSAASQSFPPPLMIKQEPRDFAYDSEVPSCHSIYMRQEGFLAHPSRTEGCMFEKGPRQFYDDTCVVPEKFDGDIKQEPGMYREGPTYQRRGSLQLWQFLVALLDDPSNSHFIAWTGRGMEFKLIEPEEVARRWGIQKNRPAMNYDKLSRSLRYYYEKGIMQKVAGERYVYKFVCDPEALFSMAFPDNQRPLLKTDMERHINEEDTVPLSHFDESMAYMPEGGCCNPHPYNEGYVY
# How it was run: as §1
sequence,measurement,setting,value
TTATTT,binding signal,FEV,"1.41 fold enrichment (6-mer frequency, TF over GST control)"
same,binding signal,ETV5,"1.47 fold enrichment (6-mer frequency, TF over GST control)"
same,binding signal,HSF1,"1.64 fold enrichment (6-mer frequency, TF over GST control)"
same,binding signal,SPIC,"1.48 fold enrichment (6-mer frequency, TF over GST control)"
same,binding signal,ELF4,"1.32 fold enrichment (6-mer frequency, TF over GST control)"
same,binding signal,ELK4,"1.43 fold enrichment (6-mer frequency, TF over GST control)"
same,binding signal,ETV2,"1.26 fold enrichment (6-mer frequency, TF over GST control)"
same,binding signal,ELF3,"1.55 fold enrichment (6-mer frequency, TF over GST control)"
same,binding signal,CRX,"2.43 fold enrichment (6-mer frequency, TF over GST control)"
same,binding signal,ETV1,"1.52 fold enrichment (6-mer frequency, TF over GST control)"
